# Experimental data as given in publication PMC11006913.
# Residue numbers refer to the chain shown, from its start.
# Tests used:
# Assay in all cases: PBM; 200 nM protein, PBS
# Details in all cases: dsDNA, one strand shown
# SIX6 [1] = target: T1, SIX6 (Homo sapiens, UniProt O95475 114-200, L167I)
# T1 sequence: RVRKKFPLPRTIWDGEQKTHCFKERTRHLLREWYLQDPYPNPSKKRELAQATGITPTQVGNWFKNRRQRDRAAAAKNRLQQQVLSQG
# SIX6 [2] = target: T2, SIX6 (Homo sapiens, UniProt O95475 114-200, H141N)
# T2 sequence: T1 sequence with H28N, I54L
# SIX6 [3] = target: T3, SIX6 (Homo sapiens, UniProt O95475 114-200, L167M)
# T3 sequence: T1 sequence with I54M
# SIX6 [4] = target: T4, SIX6 (Homo sapiens, UniProt O95475 114-200, T165G)
# T4 sequence: T1 sequence with T52G, I54L
# SIX6 [5] = target: T5, SIX6 (Homo sapiens, UniProt O95475 114-200)
# T5 sequence: T1 sequence with I54L
# SIX6 [6] = target: T6, SIX6 (Homo sapiens, UniProt O95475 114-200, T165P)
# T6 sequence: T1 sequence with T52P, I54L
# SIX6 [7] = target: T7, SIX6 (Homo sapiens, UniProt O95475 114-200, L143M)
# T7 sequence: T1 sequence with L30M, I54L
# SIX6 [8] = target: T8, SIX6 (Homo sapiens, UniProt O95475 114-200, L143I)
# T8 sequence: T1 sequence with L30I, I54L
# SIX6 [9] = target: T9, SIX6 (Homo sapiens, UniProt O95475 114-200, T165A)
# T9 sequence: T1 sequence with T52A, I54L
# SIX6 [10] = target: T10, SIX6 (Homo sapiens, UniProt O95475 114-200, L167V)
# T10 sequence: T1 sequence with I54V
# SIX6 [11] = target: T11, SIX6 (Homo sapiens, UniProt O95475 114-200, T165I)
# T11 sequence: T1 sequence with T52I, I54L
# SIX6 [12] = target: T12, SIX6 (Homo sapiens, UniProt O95475 114-200, T139Q)
# T12 sequence: T1 sequence with T26Q, I54L
# SIX6 [13] = target: T13, SIX6 (Homo sapiens, UniProt O95475 114-200, L143V)
# T13 sequence: T1 sequence with L30V, I54L
sequence,measurement,setting,value
TATAACCA,binding signal,SIX6 [1],"10.1 upbm affinity estimate (log intensity, higher = more binding, comparable within an allelic series)"
same,binding signal,SIX6 [2],"10.1 upbm affinity estimate (log intensity, higher = more binding, comparable within an allelic series)"
same,binding signal,SIX6 [3],"10.2 upbm affinity estimate (log intensity, higher = more binding, comparable within an allelic series)"
same,binding signal,SIX6 [4],"10.2 upbm affinity estimate (log intensity, higher = more binding, comparable within an allelic series)"
same,binding signal,SIX6 [5],"10.1 upbm affinity estimate (log intensity, higher = more binding, comparable within an allelic series)"
CGGATAAA,binding signal,SIX6 [1],"10.4 upbm affinity estimate (log intensity, higher = more binding, comparable within an allelic series)"
same,binding signal,SIX6 [2],"10.3 upbm affinity estimate (log intensity, higher = more binding, comparable within an allelic series)"
same,binding signal,SIX6 [6],"9.86 upbm affinity estimate (log intensity, higher = more binding, comparable within an allelic series)"
same,binding signal,SIX6 [3],"10.4 upbm affinity estimate (log intensity, higher = more binding, comparable within an allelic series)"
same,binding signal,SIX6 [7],"10.5 upbm affinity estimate (log intensity, higher = more binding, comparable within an allelic series)"
same,binding signal,SIX6 [8],"10 upbm affinity estimate (log intensity, higher = more binding, comparable within an allelic series)"
same,binding signal,SIX6 [9],"10.3 upbm affinity estimate (log intensity, higher = more binding, comparable within an allelic series)"
same,binding signal,SIX6 [10],"10.2 upbm affinity estimate (log intensity, higher = more binding, comparable within an allelic series)"
same,binding signal,SIX6 [5],"10.4 upbm affinity estimate (log intensity, higher = more binding, comparable within an allelic series)"
same,binding signal,SIX6 [11],"10.3 upbm affinity estimate (log intensity, higher = more binding, comparable within an allelic series)"
AAGTATCT,binding signal,SIX6 [1],"10.5 upbm affinity estimate (log intensity, higher = more binding, comparable within an allelic series)"
same,binding signal,SIX6 [2],"10.4 upbm affinity estimate (log intensity, higher = more binding, comparable within an allelic series)"
same,binding signal,SIX6 [3],"10.2 upbm affinity estimate (log intensity, higher = more binding, comparable within an allelic series)"
same,binding signal,SIX6 [7],"10.4 upbm affinity estimate (log intensity, higher = more binding, comparable within an allelic series)"
same,binding signal,SIX6 [8],"9.98 upbm affinity estimate (log intensity, higher = more binding, comparable within an allelic series)"
same,binding signal,SIX6 [4],"10.4 upbm affinity estimate (log intensity, higher = more binding, comparable within an allelic series)"
same,binding signal,SIX6 [12],"10.6 upbm affinity estimate (log intensity, higher = more binding, comparable within an allelic series)"
same,binding signal,SIX6 [9],"10.4 upbm affinity estimate (log intensity, higher = more binding, comparable within an allelic series)"
same,binding signal,SIX6 [10],"10.3 upbm affinity estimate (log intensity, higher = more binding, comparable within an allelic series)"
same,binding signal,SIX6 [5],"10.3 upbm affinity estimate (log intensity, higher = more binding, comparable within an allelic series)"
same,binding signal,SIX6 [11],"10.3 upbm affinity estimate (log intensity, higher = more binding, comparable within an allelic series)"
ACGGATAG,binding signal,SIX6 [1],"10.1 upbm affinity estimate (log intensity, higher = more binding, comparable within an allelic series)"
same,binding signal,SIX6 [13],"9.74 upbm affinity estimate (log intensity, higher = more binding, comparable within an allelic series)"
same,binding signal,SIX6 [2],"10 upbm affinity estimate (log intensity, higher = more binding, comparable within an allelic series)"
same,binding signal,SIX6 [6],"9.43 upbm affinity estimate (log intensity, higher = more binding, comparable within an allelic series)"
same,binding signal,SIX6 [8],"9.74 upbm affinity estimate (log intensity, higher = more binding, comparable within an allelic series)"
same,binding signal,SIX6 [4],"10 upbm affinity estimate (log intensity, higher = more binding, comparable within an allelic series)"
same,binding signal,SIX6 [5],"10.2 upbm affinity estimate (log intensity, higher = more binding, comparable within an allelic series)"
AGTATCAA,binding signal,SIX6 [1],"11.1 upbm affinity estimate (log intensity, higher = more binding, comparable within an allelic series)"
same,binding signal,SIX6 [2],"11.1 upbm affinity estimate (log intensity, higher = more binding, comparable within an allelic series)"
same,binding signal,SIX6 [4],"11.1 upbm affinity estimate (log intensity, higher = more binding, comparable within an allelic series)"
same,binding signal,SIX6 [9],"11.1 upbm affinity estimate (log intensity, higher = more binding, comparable within an allelic series)"
AAGGTATC,binding signal,SIX6 [1],"11.1 upbm affinity estimate (log intensity, higher = more binding, comparable within an allelic series)"
same,binding signal,SIX6 [2],"11 upbm affinity estimate (log intensity, higher = more binding, comparable within an allelic series)"
CTGATATC,binding signal,SIX6 [1],"11.1 upbm affinity estimate (log intensity, higher = more binding, comparable within an allelic series)"
same,binding signal,SIX6 [2],"11 upbm affinity estimate (log intensity, higher = more binding, comparable within an allelic series)"
same,binding signal,SIX6 [7],"10.9 upbm affinity estimate (log intensity, higher = more binding, comparable within an allelic series)"
same,binding signal,SIX6 [9],"11 upbm affinity estimate (log intensity, higher = more binding, comparable within an allelic series)"
same,binding signal,SIX6 [10],"10.9 upbm affinity estimate (log intensity, higher = more binding, comparable within an allelic series)"
same,binding signal,SIX6 [11],"10.9 upbm affinity estimate (log intensity, higher = more binding, comparable within an allelic series)"
GATCAGCC,binding signal,SIX6 [1],"10.2 upbm affinity estimate (log intensity, higher = more binding, comparable within an allelic series)"
same,binding signal,SIX6 [13],"9.81 upbm affinity estimate (log intensity, higher = more binding, comparable within an allelic series)"
same,binding signal,SIX6 [6],"9.41 upbm affinity estimate (log intensity, higher = more binding, comparable within an allelic series)"
same,binding signal,SIX6 [3],"10 upbm affinity estimate (log intensity, higher = more binding, comparable within an allelic series)"
same,binding signal,SIX6 [8],"9.82 upbm affinity estimate (log intensity, higher = more binding, comparable within an allelic series)"
same,binding signal,SIX6 [5],"10.3 upbm affinity estimate (log intensity, higher = more binding, comparable within an allelic series)"
